# Reference: PubChem BioAssay (NCATS)
# Where “and” joins values, the source holds several entries; their conditions need not be identical. Equal values may be shown once. Records with an inconclusive call do not appear. Some compounds were tested as several samples or in several runs, with calls that do not always agree. Calls of active or inactive are those of the source. Calls come from the whole dose curve; as a rule, active = well fitted activation curve with a large enough effect in the signal ratio; inconclusive = small, poorly fitted or top-dose-only effect, or effect the other way, or a change in a side signal; inactive = flat fitted curve, though single readings scatter; the % refers to the signal ratio.
# Experiment: qHTS assay for small molecule agonists of the antioxidant response element (ARE) signaling pathway (AID 651741); for activation: % of control where 0% means no effect
# Conditions: HepG2 ARE-bla reporter, beta-lactamase FRET ratio, 16 h; series mostly up to 96 µM; activation: at the top concentration
# Source text: National Center for Advancing Translational Sciences [NCATS]
# NIH Chemical Genomics Center [NCGC]
# U.S. Environmental Protection Agency [EPA]
# National Institutes of Environmental Health Sciences [NIEHS]
# National Toxicology Program [NTP]
# Oxidative stress has been implicated in the pathogenesis of a variety of diseases ranging from cancer to neurodegeneration. The antioxidant response element (ARE) signaling pathway plays an important role in the amelioration of oxidative stress. The CellSensor ARE-bla HepG2 cell line (Invitrogen) can be used for analyzing the Nrf2/antioxidant response signaling pathway. Nrf2 (NF-E2-related factor 2) and Nrf1 are transcription factors that bind to AREs and activate these genes. The CellSensor ARE-bla Hep G2 cell line contains a beta-lactamase reporter gene under control of the Antioxidant Response Element (ARE) stably integrated into HepG2 cells. The activation of the report gene under culture conditions can be detected by fluorescence intensity. This cell line can be used to screen chemicals in a 1536-well plate format and to identify agonists that induce oxidative stress.
# The ARE-bla cells were dispensed at 2,000 cells/5 ul/well in 1536-well black wall/clear bottom plates using a Multidrop dispenser. After the assay plates were incubated at a 37 C/5% CO2 incubator for 5 hours, 23 nL of compounds dissolved in DMSO, positive controls or DMSO only was transferred to the assay plate by a pin tool. The plates were incubated at 37 C for 16 hours. After 1 uL of LiveBLAzer B/G FRET substrate was added using a Flying Reagent Dispenser, the plates were incubated at room temperature for 2 hours, and fluorescence intensity was measured by an Envision plate reader.
# Potency is the fitted concentration of half-maximal effect.
SMILES,activation,Potency
CC(C)(C)c1ccc(O)cc1,0.0155% (inactive),
CCCCCCCCCCCCCCCC(=O)OC(C)C,,54.5 µM (active)
[N-]=[N+]=CC(=O)OC[C@H](N)C(=O)O,6.71% (inactive),
O=C1c2ccccc2C(=O)C1C(=O)C(c1ccccc1)c1ccccc1,,61.1 µM (active)
COP(=S)(OC)Oc1cc(Cl)c(Cl)cc1Cl,,24.3 µM (active)
CCC(C)(C)c1ccc(O)cc1,4.26% (inactive),
Oc1ccccc1,,inactive and 1000 µM (active)
CN1C[C@H](C(=O)N[C@]2(C)O[C@@]3(O)[C@@H]4CCCN4C(=O)[C@H](Cc4ccccc4)N3C2=O)C=C2c3cccc4[nH]cc(c34)C[C@H]21,,37.6 µM (active)
COc1cc(OC)c(OC)cc1C=O,-4.98% (inactive),
COP(=S)(OC)Oc1ccc(SC)c(C)c1,12.9% (inactive),
CCOC(=O)CC(SP(=S)(OC)OC)C(=O)OCC (configuration not stated),,48.6 µM (active)
Nc1ccccc1,3.2% (inactive),
Nc1nc(N)nc(NC2CC2)n1,0.323% (inactive),
CCCC(C)(COC(N)=O)COC(N)=O,-3.44% (inactive),
CC(C)NC(C)C,-1.87% (inactive),
NCCc1ccc(O)cc1,1.51% (inactive),
Nc1ccc([As](=O)(O)O)cc1,1.37% (inactive),
O=P1(N(CCCl)CCCl)NCCCO1 (configuration not stated),-0.889% (inactive),
O=C(O)c1cc(O)c(O)c(O)c1,,4.22 µM (active)
CC(=O)N1CCN(c2ccc(OC[C@H]3CO[C@](Cn4ccnc4)(c4ccc(Cl)cc4Cl)O3)cc2)CC1,,30.6 µM (active)
CC(C)c1cccc(C(C)C)c1O,7.56% (inactive),
Clc1ccc(C(c2ccc(Cl)cc2)C(Cl)(Cl)Cl)cc1,,66.8 µM (active)
